Laboratory results: PubChem BioAssay AID1159580 (chemical genetic matrix, 2015)
Several values for one entry are separate records, joined by “and”; a condition that tells them apart may be missing. Equal values may be shown once. Out of some 5,500 compounds screened, about 2,000 (36%) were called active. Not shown: some 18% with an inconclusive outcome. Rule as the data show it: active = normalized growth mostly below about 0.91 (no sharp cut-off); inconclusive = no clear call, values can overlap the other calls; inactive = mostly above about 0.92. Some of the results follow.

Test: chemical genetic growth profiling, strain panel (AID 1159580);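 also: tested at 20 µM; growth read once vehicle control cultures reached saturation at 30 °C; 1 = growth at the plate median or of vehicle wells; lower values mean less growth of the strain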
Settings: S. cerevisiae deletion strains, growth OD
[1] = locus YAL013W, strain DEP1, active compounds read low
[2] = locus YBR229C, strain ROT2, active compounds read low
[3] = locus YDL101C, strain DUN1, active compounds read low
[4] = locus YDL134C, strain PPH21, active compounds read low
[5] = locus YEL061C, strain CIN8, active compounds read low
[6] = locus YHR030C, strain SLT2, active compounds read low
[7] = locus YHR079C, strain IRE1, active compounds read low
[8] = locus YJL095W, strain BCK1, active compounds read low
[9] = locus YJR043C, strain POL32, active compounds read low
[10] = locus YJR066W, strain TOR1, active compounds read low
[11] = locus YLR039C, strain RIC1, active compounds read low
[12] = locus YLR113W, strain HOG1, active compounds read low
[13] = locus YLR262C, strain YPT6, active compounds read low
[14] = locus YNL153C, strain GIM3, active compounds read low
[15] = locus YNL183C, strain NPR1, active compounds read low
[16] = locus YOR231W, strain MKK1, active compounds read low
[17] = locus YPL256C, strain CLN2, active compounds read low

Measured: normalized growth

COc1cc(O)cc(OC)c1OC
inactive: [1] 1.05 | locus YAL021C, strain ccr4, active compounds read low 0.982 | locus YAL026C, strain drs2, active compounds read low 0.974 | locus YAL030W, strain snc1, active compounds read low 0.977 | locus YBL061C, strain skt5, active compounds read low 0.98 | locus YBR009C, strain hhf1, active compounds read low 0.964 | locus YBR021W, strain FUR4, active compounds read low 1.01 | locus YBR023C, strain chs3, active compounds read low 0.999 | locus YBR171W, strain sec66, active compounds read low 0.978 | [2] 1.01 | locus YBR231C, strain swc5, active compounds read low 0.992 | locus YBR279W, strain paf1, active compounds read low 0.992 | locus YCL011C, strain gbp2, active compounds read low 0.969 | locus YCL016C, strain dcc1, active compounds read low 0.997 | locus YCL029C, strain bik1, active compounds read low 1.01 | locus YCL061C, strain MRC1, active compounds read low 0.986 | locus YCL069W, strain vba3, active compounds read low 0.978 | locus YCR088W, strain abp1, active compounds read low 0.987 | locus YDL005C, strain med2, active compounds read low 0.967 | locus YDL035C, strain GPR1, active compounds read low 1.05 | locus YDL040C, strain nat1, active compounds read low 0.989 | locus YDL074C, strain BRE1, active compounds read low 1.04 | [3] 1.02 | [4] 1.01 | locus YDL185W, strain tfp1, active compounds read low 1 | locus YDL192W, strain arf1, active compounds read low 1.03 | locus YDR001C, strain nth1, active compounds read low 0.972 | locus YDR069C, strain doa4, active compounds read low 0.962 | locus YDR101C, strain arx1, active compounds read low 1 | locus YDR137W, strain rgp1, active compounds read low 0.998 | locus YDR159W, strain sac3, active compounds read low 0.925 | locus YDR162C, strain NBP2, active compounds read low 1.06 | locus YDR195W, strain ref2 0.918 | locus YDR297W, strain sur2, active compounds read low 0.986 | locus YDR318W, strain mcm21, active compounds read low 1.01 | locus YDR334W, strain swr1, active compounds read low 0.975 | locus YDR335W, strain msn5, active compounds read low 0.991 | locus YDR388W, active compounds read low 1.01 | locus YDR392W, strain spt3, active compounds read low 0.942 | locus YDR502C, strain sam2, active compounds read low 0.999 | locus YEL003W, strain gim4, active compounds read low 0.987 | locus YEL037C, strain rad23, active compounds read low 0.988 | locus YEL061C, strain CIN8 (second series), active compounds read low 0.961 | [5] 1.02 | locus YER015W, strain faa2, active compounds read low 1 | locus YER016W, strain bim1, active compounds read low 0.995 | locus YER110C, active compounds read low 1 | locus YER111C, strain swi4, active compounds read low 0.967 | locus YER155C, strain BEM2 (second series), active compounds read low 0.97 | locus YER155C, strain BEM2, active compounds read low 1.02 | locus YER167W, strain BCK2, active compounds read low 1.02 | locus YFR010W, strain ubp6, active compounds read low 0.962 | locus YGL078C, strain dbp3, active compounds read low 1.01 | locus YGL086W, strain mad1, active compounds read low 1.01 | locus YGL167C, strain pmr1, active compounds read low 0.954 | locus YGL173C, strain kem1, active compounds read low 0.99 | locus YGL227W, strain vid30, active compounds read low 0.97 | locus YGL240W, strain doc1, active compounds read low 0.945 | locus YGL248W, strain PDE1, active compounds read low 1.04 | locus YGL253W, strain hxk2, active compounds read low 0.995 | locus YGR135W, strain pre9, active compounds read low 1.01 | locus YGR252W, strain gcn5, active compounds read low 1.03 | locus YHR013C, strain ard1, active compounds read low 0.923 | locus YHR027C, strain rpn1, active compounds read low 0.993 | [6] 1.02 and 0.996 | locus YHR079C, strain IRE1 (second series), active compounds read low 0.995 | [7] 0.983 | locus YHR094C, strain hxt1, active compounds read low 0.992 | locus YHR129C, strain ARP1, active compounds read low 1.02 | locus YHR142W, strain chs7, active compounds read low 1.01 | locus YHR200W, strain rpn10, active compounds read low 1.01 | locus YIL066C, strain RNR3, active compounds read low 1.03 | locus YIL073C, strain SPO22, active compounds read low 1.06 | locus YIL125W, strain kgd1, active compounds read low 1.01 | locus YIR030C, strain dcg1, active compounds read low 1 | locus YJL092W, strain hpr5, active compounds read low 0.982 | locus YJL095W, strain BCK1 (second series), active compounds read low 0.996 | [8] 1.05 and 0.999 | locus YJL115W, strain asf1, active compounds read low 0.992 | locus YJL129C, strain trk1, active compounds read low 0.97 | locus YJL134W, strain LCB3, active compounds read low 1.03 | locus YJL154C, strain vps35, active compounds read low 0.983 | locus YJL164C, strain tpk1, active compounds read low 0.971 | locus YJL166W, strain qcr8, active compounds read low 0.993 | locus YJL168C, strain set2, active compounds read low 1.01 | locus YJL187C, strain SWE1 (second series), active compounds read low 1.03 | locus YJL187C, strain SWE1, active compounds read low 0.977 | [9] 1.05 | [10] 0.905 | locus YKL009W, strain mrt4, active compounds read low 1.05 | locus YKL068W, active compounds read low 1.01 | locus YKL085W, strain MDH1 (second series), active compounds read low 1.02 | locus YKL085W, strain MDH1, active compounds read low 1.02 | locus YKL160W, strain elf1, active compounds read low 1 | locus YKR001C, strain vps1, active compounds read low 1.01 | locus YKR026C, strain gcn3, active compounds read low 0.945 | locus YKR091W, strain srl3, active compounds read low 0.968 | locus YLL001W, strain dnm1, active compounds read low 0.994 | locus YLL026W, active compounds read low 0.998 | locus YLL041C, strain sdh2, active compounds read low 1 | locus YLR027C, strain aat2, active compounds read low 0.986 | [11] 1.11 | locus YLR058C, strain SHM2, active compounds read low 1.03 | locus YLR102C, strain apc9, active compounds read low 0.99 | [12] 1.04 | locus YLR221C, strain rsa3, active compounds read low 0.97 | locus YLR258W, strain gsy2, active compounds read low 0.996 | locus YLR262C, strain YPT6 (second series), active compounds read low 0.992 | [13] 1.15 | locus YLR268W, strain sec22, active compounds read low 1.03 | locus YLR320W, strain mms22, active compounds read low 0.984 | locus YLR342W, strain FKS1 (second series), active compounds read low 1.04 | locus YLR342W, strain FKS1, active compounds read low 0.957 | locus YLR357W, strain rsc2, active compounds read low 0.948 | locus YLR370C, strain arc18, active compounds read low 0.955 | locus YLR371W, strain rom2, active compounds read low 1 | locus YLR384C, strain iki3, active compounds read low 0.937 | locus YLR418C, strain cdc73, active compounds read low 1.01 | locus YML016C, strain PPZ1, active compounds read low 1.02 | locus YML032C, strain rad52, active compounds read low 1.01 | locus YML120C, strain ndi1, active compounds read low 0.97 | locus YML124C, strain tub3, active compounds read low 1.01 | locus YMR058W, strain fet3, active compounds read low 0.97 | locus YMR078C, strain ctf18, active compounds read low 1 | locus YMR125W, strain sto1, active compounds read low 0.984 | locus YMR129W, active compounds read low 0.962 | locus YMR205C, strain PFK2, active compounds read low 0.95 | locus YMR223W, strain ubp8, active compounds read low 0.993 | locus YMR231W, strain pep5, active compounds read low 0.994 | locus YMR307W, strain GAS1, active compounds read low 1.08 | locus YNL067W, strain RPL9B, active compounds read low 1.03 | locus YNL071W, strain lat1, active compounds read low 0.994 | locus YNL128W, strain TEP1, active compounds read low 1.07 | [14] 1.01 | [15] 0.928 | locus YNL209W, strain ssb2, active compounds read low 0.983 | locus YNL233W, strain BNI4, active compounds read low 1.03 | locus YNL248C, strain rpa49, active compounds read low 1 | locus YNL250W, strain rad50, active compounds read low 1.03 | locus YNL271C, strain bni1, active compounds read low 1.01 | locus YNL298W, strain CLA4, active compounds read low 1 | locus YNL307C, strain MCK1, active compounds read low 0.996 | locus YNL322C, strain KRE1 (second series), active compounds read low 0.964 | locus YNR049C, strain mso1, active compounds read low 0.986 | locus YNR052C, strain pop2, active compounds read low 0.996 | locus YOL006C, strain TOP1, active compounds read low 1.22 | locus YOL012C, strain htz1 1.19 | locus YOL147C, strain pex11, active compounds read low 1 | locus YOR001W, strain rrp6, active compounds read low 1.01 | locus YOR061W, strain CKA2, active compounds read low 1.04 | locus YOR069W, strain VPS5, active compounds read low 1.01 | locus YOR070C, strain gyp1, active compounds read low 0.993 | locus YOR080W, strain dia2, active compounds read low 0.977 | locus YOR083W, strain WHI5, active compounds read low 1 | locus YOR106W, strain vam3, active compounds read low 1 | locus YOR136W, strain idh2, active compounds read low 1.01 | locus YOR144C, strain elg1, active compounds read low 1 | locus YOR184W, strain ser1, active compounds read low 1.05 | [16] 1 | locus YOR265W, strain rbl2, active compounds read low 0.96 | locus YOR270C, strain vph1, active compounds read low 0.986 | locus YOR290C, strain snf2, active compounds read low 0.921 | locus YOR316C, strain cot1, active compounds read low 0.993 | locus YPL051W, strain arl3, active compounds read low 1.01 | locus YPL078C, strain atp4, active compounds read low 0.988 | locus YPL106C, strain sse1, active compounds read low 0.944 | locus YPL240C, strain hsp82, active compounds read low 0.981 | [17] 0.978 | locus YPR119W, strain clb2, active compounds read low 1 | locus YPR141C, strain kar3, active compounds read low 1.01 | locus YPR163C, strain tif3, active compounds read low 1 | locus YPR167C, strain met16, active compounds read low 1.01 | strain wtn01, active compounds read low 1.02

COc1cc(OC)cc(N2C(=O)C=CC2=O)c1
active: [1] 0.0543 | [2] 0.0573 | [3] 0.0709 | [4] 0.0477 | locus YDR150W, strain NUM1, active compounds read low 0.05 | [5] 0.0533 | locus YGR052W, strain FMP48, active compounds read low 0.129 | locus YGR078C, strain PAC10, active compounds read low 0.802 | [6] 0.0734 and 0.115 | [7] 0.231 | locus YHR082C, strain KSP1, active compounds read low 0.112 | locus YHR087W, strain rtc3, active compounds read low 0.0623 | [8] 0.127 | [9] 0.0486 | [10] 0.113 | locus YJR075W, strain HOC1, active compounds read low 0.0671 | locus YKL171W, strain NNK1, active compounds read low 0.0984 | locus YKL203C, strain TOR2, active compounds read low 0.107 | [11] 0.0602 | locus YLR058C, strain SHM2 (second series), active compounds read low 0.0529 | locus YLR085C, strain ARP6, active compounds read low 0.0621 | [12] 0.184 | [13] 0.0582 | locus YML094W, strain GIM5, active compounds read low 0.0622 | locus YMR219W, strain ESC1, active compounds read low 0.0491 | locus YMR263W, strain SAP30, active compounds read low 0.0514 | [14] 0.0557 | [15] 0.131 | locus YNL207W, strain RIO2, active compounds read low 0.0908 | locus YNL298W, strain CLA4 (second series), active compounds read low 0.0613 | locus YNL322C, strain KRE1, active compounds read low 0.0499 | locus YNR030W, strain Alg12, active compounds read low 0.0629 | locus YOR119C, strain RIO1, active compounds read low 0.121 | [16] 0.185 | locus YPL055C, strain LGE1, active compounds read low 0.07 | locus YPL241C, strain CIN2, active compounds read low 0.0792 | [17] 0.146 | locus YPR135W, strain CTF4, active compounds read low 0.18
